Laboratory results reported in PubChem BioAssay (NCATS).
Records with an inconclusive call do not appear. Calls of active or inactive are those of the source. Unless noted, calls follow the shape of the dose curve; as a rule, active = well fitted curve in the direction sought with a large enough effect; inconclusive = small, poorly fitted or top-dose-only effect, or another doubt; inactive = no such curve, though single readings can be large; an effect the other way counts as inactive or inconclusive.

What was measured:
[1] = MultiTox-Fluor Cytotoxicity Assay - LYMP1-001 - Live Cells (AID 947); conditions: LYMP1-001 lymphoblastoid cells, live-cell protease fluorescence viability; series mostly up to 92.2 µM
[2] = Cell Viability - LYMP1-002 - Assay at 16 hr (AID 948); conditions: LYMP1-002 lymphoblastoid cell viability; series mostly up to 92.2 µM
Procedure, shortened: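 Acute cytotoxicity is scored as a concentration-dependent fall in intracellular ATP in a human lymphoblastoid line (LYMP1-002) after 16 hr compound exposure at 37 C, measured by luciferase luminescence.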

[3] = MultiTox-Fluor Cytotoxicity Assay - LYMP1-002 - Live Cells (AID 955); conditions: LYMP1-002 lymphoblastoid live-cell protease fluorescence viability; series mostly up to 46.1 µM;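 also: cells exposed to compound for 16 hours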
Procedure, shortened: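 LYMP1-002 lymphoblastoid cells; 2500 cells/well; 16 hr compound exposure, 37 C; MultiTox-Fluor reagent 60 min RT; live-cell fluorescence Ex/Em=405/510; qHTS concentration-response, Hill-equation AC50; tetraoctylammonium bromide positive control.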

[4] = MultiTox-Fluor Cytotoxicity Assay - LYMP1-002 - Dead Cells (AID 960); conditions: LYMP1-002 lymphoblastoid cells, dead-cell protease fluorescence; series mostly up to 46.1 µM; also: nearly all actives have a fitted effect of over 60% in size
Procedure, shortened: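 Readout: fluorescence at 485/520 from cell-impermeant bis-AAF-R110 cleaved by proteases leaking from damaged cells. LYMP1-002 lymphoblastoid line, 16 hr compound treatment at 37 C, concentration-response in qHTS format; Hill-equation AC50 values.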

[5] = MultiTox-Fluor Cytotoxicity Assay - LYMP1-003 - Dead Cells (AID 961); conditions: LYMP1-003 lymphoblastoid cells, dead-cell protease fluorescence; series mostly up to 92.2 µM; also: nearly all actives have a fitted effect of over 70% in size
Procedure, shortened: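 Dead-cell protease release, detected as bis-AAF-R110 fluorescence at 485/520 nm, was measured in LYMP1-003 cells after 16 h compound treatment at 37 C. AC50 values came from Hill-modeled qHTS curves normalized to DMSO (0%) and 15 uM tetraoctylammonium bromide (100%).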

[6] = MultiTox-Fluor Cytotoxicity Assay - LYMP1-003 - Live Cells (AID 962); conditions: LYMP1-003 lymphoblastoid cells, MultiTox-Fluor live-cell protease fluorescence; series mostly up to 92.2 µM;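 also: cells exposed to compound for 16 hours at 37 °C; cytotoxic hits lower the live-cell protease signal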
Procedure, shortened: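 Readout: live-cell fluorescence (Ex/Em=405/510) from GF-AFC cleavage after 60 min MultiTox-Fluor reagent at room temperature. Lymphoblastoid LYMP1-003 cells, 16 hr compound treatment, 37 C. Concentration-response fitted to standard Hill equation for AC50.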

[7] = Cell Viability - LYMP1-003 - Assay at 24 hr (AID 963); conditions: LYMP1-003 lymphoblastoid cell viability; series mostly up to 92.2 µM
Procedure, shortened: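 CellTiter-Glo luminescence (intracellular ATP) read after 24 hr, 37 C compound exposure of 2500 LYMP1-003 human lymphoblastoid cells/well in complete medium; qHTS concentration series; AC50 via standard Hill equation.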

[8] = Cell Viability - LYMP1-003 - Assay at 40 hr (AID 964); conditions: LYMP1-003 lymphoblastoid viability; series mostly up to 92.2 µM; also: nearly all actives have a fitted effect of over 60% in size
Procedure, shortened: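 LYMP1-003 lymphoblastoid cells, 2500/well; 5 hr preincubation, 40 hr compound exposure, 37 C; CellTiter-Glo 30 min RT; luminescence; Hill-fit AC50. Positive control tetraoctylammonium bromide.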

[9] = molecular target: Pyruvate kinase (Leishmania mexicana) (UniProt Q27686); assay: qHTS Validation Assay for Inhibitors of Leishmania Mexicana Pyruvate Kinase (AID 945); conditions: purified L. mexicana pyruvate kinase, enzyme activity, E451W mutant enzyme; series mostly up to 57.5 µM
Procedure, shortened: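 Compounds are tested as eight-point concentration series. Reactions contain 0.2 nM LmPYK E451W, 0.5 mM PEP, 0.1 mM ADP, 7 mM MgCl2 and 50 mM KCl at pH 7.2, run 1 h at room temperature, then read by PKLight luminescence.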

[10] = molecular target: Pyruvate kinase PKM (Homo sapiens) (UniProt P14618); assay: qHTS Assay for Activators of Human Muscle Pyruvate Kinase (AID 954; active = well fitted curve in the direction sought with a large enough effect, not every such curve was filed as active); conditions: purified human muscle pyruvate kinase, luciferase-coupled luminescence, 1 h; series mostly up to 57.5 µM
Procedure, shortened: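 ATP production by PKM2 detected via luciferase luminescence after 1 h room-temperature reaction (0.1 nM enzyme, PEP at Km 0.5 mM, ADP 0.1 mM, pH 7.2 imidazole buffer). Inhibition scaled to no-enzyme control; activation referenced to 0.3 nM enzyme wells.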

Measured: Potency

Sequence of Pyruvate kinase (Leishmania mexicana) (Q27686 2-499 E452W): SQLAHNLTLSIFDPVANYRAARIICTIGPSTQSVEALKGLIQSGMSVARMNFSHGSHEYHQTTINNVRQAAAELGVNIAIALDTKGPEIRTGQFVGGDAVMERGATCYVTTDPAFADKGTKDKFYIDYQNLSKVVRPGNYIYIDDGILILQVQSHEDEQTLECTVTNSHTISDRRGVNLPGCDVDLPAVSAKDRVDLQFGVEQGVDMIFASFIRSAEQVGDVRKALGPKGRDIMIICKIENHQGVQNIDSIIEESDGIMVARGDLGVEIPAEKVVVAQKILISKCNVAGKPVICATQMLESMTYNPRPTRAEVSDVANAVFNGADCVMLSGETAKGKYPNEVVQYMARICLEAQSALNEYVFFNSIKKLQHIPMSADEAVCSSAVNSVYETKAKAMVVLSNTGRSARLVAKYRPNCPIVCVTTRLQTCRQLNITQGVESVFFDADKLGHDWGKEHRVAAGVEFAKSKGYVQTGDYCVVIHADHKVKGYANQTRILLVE
Sequence of Pyruvate kinase PKM (Homo sapiens) (P14618 whole entry, looked up): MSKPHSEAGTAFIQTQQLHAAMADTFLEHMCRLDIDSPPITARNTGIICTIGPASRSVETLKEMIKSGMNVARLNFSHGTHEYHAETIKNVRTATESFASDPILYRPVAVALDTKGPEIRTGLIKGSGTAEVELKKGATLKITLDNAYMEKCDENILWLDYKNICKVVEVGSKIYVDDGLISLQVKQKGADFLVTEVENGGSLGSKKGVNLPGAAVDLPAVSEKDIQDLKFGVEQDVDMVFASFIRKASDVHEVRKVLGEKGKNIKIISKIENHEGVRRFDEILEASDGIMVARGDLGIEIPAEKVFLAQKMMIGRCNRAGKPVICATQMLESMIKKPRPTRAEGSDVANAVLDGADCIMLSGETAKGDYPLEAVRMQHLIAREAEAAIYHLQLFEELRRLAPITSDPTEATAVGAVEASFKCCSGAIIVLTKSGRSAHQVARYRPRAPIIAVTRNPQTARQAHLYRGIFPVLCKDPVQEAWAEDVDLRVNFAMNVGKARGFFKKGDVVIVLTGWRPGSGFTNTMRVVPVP

CC12CCC(CC1)C(C)(C)O2
inactive: [1] | [2] | [3] | [4] | [5] | [6] | [7] | [8]

C=Cc1c(C)c2cc3[nH]c(cc4nc(cc5nc(cc1[nH]2)C(C)=C5CCC(=O)O)C(CCC(=O)O)=C4C)c(C)c3C=C
inactive: [9] | [10]

O=C1c2c(O)cccc2Cc2cccc(O)c21
inactive: [1] | [2] | [3] | [5] | [6] | [7] | [8]

[Cl][In]([Cl])[Cl]
inactive: [1] | [2] | [3] | [4] | [5] | [6] | [7] | [8]

C#CCN(C)Cc1ccccc1
inactive: [9] | [10]

NC(=O)N/N=C/c1ccc([N+](=O)[O-])o1
inactive: [1] | [2] | [3] | [4] | [5] | [6]

NCCNCCNCCN
inactive: [1] | [2] | [3] | [4] | [5] | [6] | [7] | [8]
